PubChem BioAssay AID1986 (Sanford-Burnham Center for Chemical Genomics, 2009)
Screen size: about 290,000 compounds; about 890 (0.31%) were called active. Rule as the data show it: active = inhibition mostly above about 52% (no sharp cut-off); inactive = mostly below about 76%. The full list was thinned out, with actives kept by preference.

Experiment: inhibitors of HIV fusion peptide binding, primary screen, biochemical, uHTS, fluorescence dequenching (AID 1986)
Conditions: cell-free peptide binding, 30 min, stronger effect = higher value
[1] = measured here: repeat confirmation average inhibition, at 18.6 µM

| Structure (SMILES) | inhibition (at 20 µM) | inhibition [1] [%] |
| --- | --- | --- |
| O=C(CN1CCN(c2ccccc2)CC1)N1CCc2[nH]c3ccccc3c2C1 | 2% (inactive) |  |
| C[C@H](NC(=O)c1nc[nH]c1C(=O)NC(c1ccccc1)c1ccccc1)C(=O)OCc1ccccc1 | 2.7% (inactive) |  |
| CCCCCn1c(=O)[nH]c2cc(C(=O)NCCN3CCCCC3C)ccc2c1=O (centres undefined) | 0.7% (inactive) |  |
| CCOc1ccc(NC(=O)CN(C)C(=O)c2cccnc2SC)cc1OCC | 0.9% (inactive) |  |
| COc1ccc(C2CC(c3c(-c4ccccc4)c4cc(Cl)ccc4[nH]c3=O)=NN2C(=O)CCC(=O)O)cc1 (centres undefined) | 15.1% (inactive) |  |
| N#Cc1c(NC(=S)NC(=O)c2ccccc2)sc2c1CCC2 | 14.9% (inactive) |  |
| NC(=O)c1nsc(C(=O)N(c2cccc(F)c2)C(C(=O)NC2CCCC2)c2ccc(O)cc2)c1N (centres undefined) | -1.3% (inactive) |  |
| CCN1CCc2c(sc(NC(=S)NC(=O)c3ccccc3)c2C#N)C1 | 26.3% (inactive) |  |
| Cc1c(C(=O)O)sc2nc(/C=C/c3cccc(O)c3)[nH]c(=O)c12 | 5.5% (inactive) |  |
| Cc1ccc(S(=O)(=O)Cc2cn3cccnc3n2)cc1 | -2.2% (inactive) |  |
| Cc1ccc(C)c(S(=O)(=O)N2CCN(C(=O)c3ccc(N4CCCC4)c([N+](=O)[O-])c3)CC2)c1 | 0.3% (inactive) |  |
| CCOC(=O)c1c(-c2ccc(C)cc2)csc1NC(=O)/C(C#N)=C/c1ccc(O)c(OC)c1 | 95% (inactive) | 7.7 |
| Cc1ccc(C)c(N2C(=N)S/C(=C\c3ccc(-c4ccccc4C(=O)O)o3)C2=O)c1 | 52.1% (inactive) | 18.9 |
| Cc1ccc(S(=O)(=O)/N=C2/NC(=O)/C(=C/c3ccncc3)S2)cc1 | 0.8% (inactive) |  |
| CCN(CC)C(=O)Cn1cc(S(=O)(=O)CC(=O)Nc2cc(OC)ccc2OC)c2ccccc21 | -1.7% (inactive) |  |
| Cc1cc2ccccn2c1C(=O)c1ccc(NN)c([N+](=O)[O-])c1 | -4.5% (inactive) |  |
| COC(=O)C1=NN(c2ccccc2)C2C(=O)N(c3ccccc3OC)C(=O)C12 (centres undefined) | 1.2% (inactive) |  |
| O=C(Cn1cccc1C(=O)c1ccccc1)NCc1ccc2c(c1)OCO2 | -0.1% (inactive) |  |
| O=C(O)CCCCC1CCSS1 (centres undefined) | 63.2% (active) |  |
| CC[n+]1c(/C=C/c2c[nH]c3ccccc23)ccc2cc(C)ccc21 | 142% (inactive) |  |
| COc1ccc(CN2C(=O)/C(=C/c3ccc(-c4ccc(Cl)c(C(=O)O)c4)o3)SC2=S)cc1 | 139% (inactive) |  |
| CC1=NN(c2nc(-c3ccccc3)cs2)C(=O)C1 | 47.5% (inactive) |  |
| C=CCN(C(=O)CN1CCCCC1)c1nc(-c2ccccc2)cs1 | -1.5% (inactive) |  |
| Cc1ccc(CN(C(=O)c2ccccc2[N+](=O)[O-])C2CCS(=O)(=O)C2)o1 (centres undefined) | 0.4% (inactive) |  |

| Structure (SMILES) | inhibition (at 20 µM) | inhibition [1] [%] |
| --- | --- | --- |
| COc1ccccc1C(=O)Nc1ccccn1 | 0.9% (inactive) |  |
| COc1ccc(S(=O)(=O)N(CCCN2CCOCC2)Cc2cccc(OC)c2OC)cc1 | -0.2% (inactive) |  |
| O=C(Nc1ccc([N+](=O)[O-])cn1)C1CC2CCC1C2 (centres undefined) | 1.2% (inactive) |  |
| COc1ccccc1N=Nc1c(O)[nH]c2ccc(Br)cc12 | 74.7% (active) | 70.2 |
| CCCn1cnc2scc(-c3ccc(C)cc3)c2c1=O | -1.9% (inactive) |  |
| CC(C)=NNc1nc2sc3c(c2c(=O)[nH]1)CC(C)(C)OC3 | 6.1% (inactive) |  |
| CCc1ccc(/C=C/c2c[nH]c3ccccc23)[n+](CC)c1 | 2.5% (inactive) |  |
| Cc1cc(-c2ccc(Cl)s2)n[nH]1 | 0% (inactive) |  |
| O=C(O)c1ccc2c(c1)C1C=CCC1C(c1ccncc1)N2 (centres undefined) | 24.6% (inactive) |  |
| Cc1cc(/C=C\c2ccccc2)nc2ccccc12 | 1.2% (inactive) |  |
| O=C(N/N=C/c1cc([N+](=O)[O-])ccc1O)C(O)(c1ccccc1)c1ccccc1 | 15.6% (inactive) |  |
| Cn1cccc1/C=C1\CC(C(C)(C)C)C/C(=C\c2cccn2C)C1=O (centres undefined) | 2.7% (inactive) |  |
| Cc1ccc(S(=O)(=O)N(CC(=O)Nc2ccccc2C(=O)O)c2cccc(Cl)c2C)cc1 | 52% (active) |  |
| CCS(=O)(=O)C1=NN2C(=N)/C(=C\c3ccc(SCc4ccco4)o3)C(=O)N=C2S1 | 72.8% (active) |  |
| CC1=C(C#N)C(=O)N(C2CCS(=O)(=O)C2)C(=O)/C1=C\c1ccco1 (centres undefined) | 83.1% (active) |  |
| Cn1cc(/C=C2\SC(=S)N(NC(=O)c3ccccc3Cl)C2=O)c2ccccc21 | 66.4% (active) | 117 |
| Cc1ccc2c(nc3s/c(=C\c4ccc(-c5ccccc5C(=O)O)o4)c(=O)n32)c1C | 88% (active) | 121 |
| CCc1oc2ccccc2c1C(=O)CCN1CCCCC1 | -3.9% (inactive) |  |
| CC1=C(C(=O)NC2CCCc3c2cnn3-c2cccc(C)c2C)OCCO1 (centres undefined) | -0.2% (inactive) |  |
| Nc1nnc(CC(=O)N/N=C\c2cc([N+](=O)[O-])ccc2O)s1 | 15.7% (inactive) |  |
| COc1cc(C(=O)Nc2nc(-c3cc(C)ccc3C)c(C)s2)ccc1OCC(=O)Nc1ccc(F)cc1 | -1% (inactive) |  |
| O=C(CSc1nc(O)cc(=O)[nH]1)N1c2ccccc2Sc2ccccc21 | 2.6% (inactive) |  |
| COc1cc2[nH]c(=O)n(CCCCCC(=O)NCCc3c[nH]c4ccccc34)c(=O)c2cc1OC | 2.6% (inactive) |  |
| O=C(COC(=O)c1cc[n+]([O-])cc1)Nc1ccc(SC(F)F)cc1 | 2.4% (inactive) |  |

| Structure (SMILES) | inhibition (at 20 µM) | inhibition [1] [%] |
| --- | --- | --- |
| COc1cc(C(=O)NS(=O)(=O)c2ccccc2C)ccc1Cc1cn(C)c2ccc(NC(=O)OC3CCCC3)cc12 | 55.9% (active) |  |
| CCCCCC(=O)NC(=S)Nc1ccc2oc(=O)ccc2c1 | -0.3% (inactive) |  |
| O=C(N=c1ccn(-c2nc3ccccc3nc2NS(=O)(=O)c2ccccc2)cc1)c1ccccc1Cl | 24.6% (inactive) |  |
| O=C(NCC1CCCO1)C1CCN(C2CCN(Cc3ccco3)CC2)CC1 (centres undefined) | 1.6% (inactive) |  |
| Cn1nnnc1SCc1ccccc1F | 2.4% (inactive) |  |
| COCc1cc(C)n(CC(=O)Nc2c(C)cccc2C)c(=O)c1C#N | 0.1% (inactive) |  |
| CC(=O)Nc1ccc(S(=O)(=O)N2CCN(S(=O)(=O)N3CCCCC3)CC2)cc1 | 0.1% (inactive) |  |
| Cc1cccc(N=C2NC(=O)S/C2=C\c2ccco2)c1 | 71.9% (active) |  |
| COc1ccc2c(c1)c(C(=O)N/N=C/c1cccc(Br)c1)c(C)n2C | 0.5% (inactive) |  |
| C=CCn1cc(/C=C/c2cc[n+](C)cc2)c2ccccc21 | 185% (inactive) |  |
| COc1ccccc1N1C(=O)C2C(C(=O)c3ccccc3)=NN(c3ccccc3)C2C1=O (centres undefined) | 72.1% (inactive) | 33.6 |
| COc1ccc(N2CC(C(=O)NCCc3c[nH]c4ccccc34)CC2=O)cc1 (centres undefined) | 0.2% (inactive) |  |
| CCOc1ccc(-n2cnnn2)cc1S(=O)(=O)NC1CC1 | 0.2% (inactive) |  |
| CC(=O)c1cccc(NC(=O)CSc2ccc(-c3ccc4c(c3)OCO4)nn2)c1 | 0.3% (inactive) |  |
| CN(C)CCCN(C(=O)/C=C/c1cccs1)c1nc2c(F)cccc2s1 | 0.3% (inactive) |  |
| N#C/C(=C\c1ccccc1OCc1ccc(C(=O)O)cc1)c1ccccc1 | 19.1% (inactive) |  |
| Cc1c(NC(=O)c2c(F)cccc2F)c(=O)n(-c2ccccc2)n1C | 0.4% (inactive) |  |
| COC(=O)c1cc(O)c(O)c(O)c1 | 11% (inactive) |  |
| O=C(O)c1cccc(Cn2c(Cl)c(/C=N/NC(=O)c3cc4ccccc4cc3O)sc2=O)c1 | 61.5% (active) |  |
| Cc1ccc(NC(=O)CN2C(=O)S/C(=C/c3ccc(-c4cc(C(=O)O)ccc4C)o3)C2=O)cc1C | 63.2% (inactive) | 35.6 |
| NC(=O)[C@@H]1CC2(CC(c3cccc(NC(=O)[C@@H]4CCC(=O)N4)c3)=NO2)CN1C(=O)Cc1ccc([N+](=O)[O-])cc1 (some centres undefined) | -1.2% (inactive) |  |
| COc1ccccc1NS(=O)(=O)c1cccc(NC(=O)Nc2ccccc2)c1 | 1.4% (inactive) |  |
| O=C(COc1ccc(F)cc1)N(Cc1cccs1)C1CCS(=O)(=O)C1 (centres undefined) | 3.2% (inactive) |  |
| O=C1C(=Cc2cccn2-c2ccccc2)C(=O)c2ccccc21 | 50.1% (inactive) | 28.2 |

| Structure (SMILES) | inhibition (at 20 µM) | inhibition [1] [%] |
| --- | --- | --- |
| O=C(Cc1ccc(Cl)cc1)NCC(=O)N1CCN(c2ccccc2)CC1 | 0.4% (inactive) |  |
| N#Cc1cccc(NC(=O)CSc2ccccc2)c1 | -0.6% (inactive) |  |
| CCCN(C(=O)CN1C(=O)NC2(CCCCCC2)C1=O)C1CCS(=O)(=O)C1 (centres undefined) | 0.3% (inactive) |  |
| O=C(Nc1nc(-c2ccco2)c(-c2ccco2)s1)C1CCC1 | 63.8% (active) |  |
| COCCN1C(=O)/C(=C/c2ccc(N3CCCC3)cc2C)SC1=S | 147% (inactive) |  |
| Cc1ccc2c(c1)c(N=O)c(O)n2Cc1ccc(Cl)cc1 | -0.1% (inactive) |  |
| Oc1ccc(Br)cc1Cn1nnc2ccccc21 | -0.3% (inactive) |  |
| COc1ccc(Cc2noc(-c3ccc(OC)c(OC)c3)n2)cc1OC | 0.9% (inactive) |  |
| CCOC(=O)c1c(NC(=O)CSc2ncn[nH]2)sc(C(=O)NC)c1C | -0.5% (inactive) |  |
| C=CCNCCCCOc1ccccc1-c1ccccc1 | -2% (inactive) |  |
| O=C(O)C(Cc1ccccc1)N1C(=O)/C(=C/c2cccc3ccccc23)SC1=S (centres undefined) | 52.6% (active) |  |
| CCOC(=O)/C(C#N)=N/Nc1ccc(S(=O)(=O)N2CCc3ccccc32)cc1 | 5.4% (inactive) |  |
| N#Cc1c(-c2ccccc2)nc(SCC(=O)Nc2ccccc2F)[nH]c1=O | 14.2% (inactive) |  |
| Cc1cc[n+](-c2[nH]c(=O)sc2/C=N/NC([S-])=Nc2ccccc2)cc1C | 36% (inactive) |  |
| O=C(O)c1cc(N2CCOCC2)nc2ccccc12 | 0.2% (inactive) |  |
| Oc1c(Br)cc(/C=N/n2c(-c3ccccc3)n[nH]c2=S)c(O)c1Br | 53.2% (active) |  |
| CN(C)[C@@H]1C(=O)C(C(N)=O)=C(O)[C@@]2(O)C(=O)C3=C(O)c4c(O)ccc(Cl)c4[C@@H](O)[C@H]3C[C@@H]12 | 58.4% (active) |  |
| COc1ccccc1NS(=O)(=O)c1ccc(N/N=C/c2c(C)nn(-c3ccccc3)c2N2CCCC2)c([N+](=O)[O-])c1 | -5.2% (inactive) |  |
| CN1CCN(c2cc(N3CCN(C(=O)c4ccco4)CC3)c3c4c(onc24)-c2ccccc2C3=O)CC1 | 5.9% (inactive) |  |
| COCCN(C(=O)Nc1ccc(OC)cc1OC)C1CCN(C(C)C)CC1 | -0.7% (inactive) |  |
| COc1ccc(/C=C2\C(=O)NC(=S)N2C(=O)c2ccc(F)cc2)cc1 | 70.6% (active) | 59.8 |
| Cc1cc[n+](-c2[nH]c(=O)sc2/C=N/N=C(\[O-])c2ccccc2)cc1C | 116% (active) | 93.6 |
